For one experiment, the target named is COL20A1. Kind of experiment: pooled miR-30 sensor sort-seq; sequence = guide strand. To be noted: shRNA.
Take TAGACAAGCACGCCAGACGGGG: the sensor-assay potency score (higher = more potent) is -1.06. In turn, TTGAACTTGCTCTCTTCCCAGG registered a sensor-assay potency score (higher = more potent) of -1.19. TATCTGAACTTGGAAATGCTAC yielded a sensor-assay potency score (higher = more potent) of -0.775.

In another experiment the target is COL23A1. The description is as above. To be noted: shRNA.
Regarding TAGTCGATCACCACTGTGTCTC, the sensor-assay potency score (higher = more potent) was -0.624. TTTGCCTGCACAGCCCACCTAG: the sensor-assay potency score (higher = more potent) was -1.12. Same read-out and setting: under TCATAGTCGATCACCACTGTGT stands 0.319; under TTGAGGGCATCCAAGATCCTGC, -1.13. As for TTCGCTAGTCCGTCCAACTTCT, the sensor-assay potency score (higher = more potent) is -0.113. Same read-out and setting: under TTGTCCTTGGTCTCCCCGGGGG stands -1.12. TTCTCTCCACGCTCGCTCCGAT yielded a sensor-assay potency score (higher = more potent) of -1.13. TTGCTGGGAACACTTGCTGGAG came in with a sensor-assay potency score (higher = more potent) of -1.43.

TTGCTTTGCCTGCACAGCCCAC: the sensor-assay potency score (higher = more potent) is -1.59.

Sequence TAGAGCTAGACCCTCGTGGGGG had a sensor-assay potency score (higher = more potent) of -0.316. Regarding TAGTCCGTCCAACTTCTCCCGC, the sensor-assay potency score (higher = more potent) is -1.02. With TCTACCTTCATCTCCTTCCTGG, the sensor-assay potency score (higher = more potent) stood at 0.0937.

In the next experiment the target is COL4A2. The experiment is described as above. The settings on record: shRNA.
The sequence TAAATTTATAGTGTCCCCGATG came in with a sensor-assay potency score (higher = more potent) of -0.984. For the sequence TAGGACTTGTCGTTCCGGCTGG, the sensor-assay potency score (higher = more potent) was found to be 0.103. In turn, TCTATCTCCTTTTAGCCCGGGG came in with a sensor-assay potency score (higher = more potent) of -0.278. Consider TTTGTAGTCGTTACACAGGAGG, for which the sensor-assay potency score (higher = more potent) is -1.03. For the sequence TAGGGCTTGATCTCGTCCTCGG, the sensor-assay potency score (higher = more potent) is -0.228. In turn, TGATTGTTCTGGAATCTCCTTT returned a sensor-assay potency score (higher = more potent) of 0.225. The same measure, in the same setting: under TTGGTTGTGATTGTTCTGGAAT stands -0.89. On the same count and under the same terms, for TTGGTCTCCTTTCTGTCCTGGG the value was -0.772; for ATCTGTGTCACAATCTATTTGT, -0.377. In the case of TTTAATGTCTTTCATTCCTGGC, the sensor-assay potency score (higher = more potent) is -0.64.

TTTCTCTCCTTTAATGTCTTTC: the sensor-assay potency score (higher = more potent) was -0.595. In the case of TTTACGTCCCTGCAGTCCCGGG, the sensor-assay potency score (higher = more potent) is -1.37. TTGCATTCGATGAATGGTGTGG: the sensor-assay potency score (higher = more potent) stood at 0.0414. Sequence TGTCACAATCTATTTGTCCTGG gave a sensor-assay potency score (higher = more potent) of 0.235. In the case of TAGTAGTGGCAGGTGCCGCGGC, the sensor-assay potency score (higher = more potent) is -0.784.

TTCTCCTGGAGTACCCTTCGTT returned a sensor-assay potency score (higher = more potent) of -0.712. On the same count and under the same terms, under TTAAATCTCAGGGACAACGTGG stands -0.373; under TACATCTGCATTCCCCAGCGTC, -0.779. Regarding TAGTAGCAGACATCACCAGGGT, the sensor-assay potency score (higher = more potent) was found to be 0.056. TTTGATAGCTTCGTCGCCTTCT: the sensor-assay potency score (higher = more potent) is 0.156. The sequence TACAGGAAGGGCATGGTGCTGA yielded a sensor-assay potency score (higher = more potent) of -0.213. Still for that read-out and setting: under TATCCGATCCACAAACTCCGCC stands -0.539; under TCACATCTGTGTCACAATCTAT, -0.621. As for TCACACACAGAACAGCGGCTGA, the sensor-assay potency score (higher = more potent) is -0.772.
Also: reference of the scale not given here.
